# Laboratory results: PubChem BioAssay (EPA / NIEHS)
# Where “and” joins values, the source holds several entries; their conditions need not be identical. Equal entries are not always repeated. Records with an inconclusive call do not appear. Calls of active or inactive are those of the source. How the source made its calls, unless noted: active means hit-call score of the fitted dose curve at least 0.9, where 1 is the maximum; inactive means score below 0.9.
# Columns and labels:
# [1] = CCTE_Harrill_HTTr_Viability_MCF7: CCTE's 6-hour Cell Viability Assessment for the High-Throughput Transcriptomics (HTTr) Platform, in MCF-7 cells cultured in DMEM + 10% fetal bovine serum, Harrill Lab (AID 2284010)
# Summary of the method: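 Eight-point concentration series, six-hour exposure. Propidium iodide exclusion imaged to assess membrane integrity as a cytotoxicity readout; bidirectional fitting was done with DMSO as negative control and activity baseline.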
# [2] = CCTE_Harrill_HTTr_Apoptosis_MCF7: CCTE's 6-hour Apoptosis Assessment for the High-Throughput Transcriptomics (HTTr) Platform, in MCF-7 cells cultured in DMEM + 10% fetal bovine serum, Harrill Lab (AID 2284011)
# Summary of the method: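 MCF-7 cells in DMEM + 10% FBS exposed 6 h to chemicals over an eight-point dilution series. Caspase-3/7 activation imaged by high-content CellEvent Green staining; fitted bidirectionally versus DMSO.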
# [3] = CCTE_Harrill_HTTr_CellCount_MCF7: CCTE's Cell Proliferation Assessment for the High-Throughput Transcriptomics (HTTr) Platform, Harrill Lab (AID 2284012; active means hit-call score of the fitted dose curve at least 0.9, where 1 is the maximum;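 further: count of Hoechst-stained nuclei per well by high-content imaging in MCF-7 cells; cells exposed to compound for six hours; intended direction is loss of nuclei count meaning fewer cells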)
# Summary of the method: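 For this full-screen endpoint, MCF-7 cultures received eight compound dilutions for six hours. Well nuclei counts from Hoechst imaging were analyzed relative to DMSO.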
smiles,measurement,setting,value
N#CCC#N,outcome,[1],inactive
same,outcome,[2],inactive
same,outcome,[3],inactive
O=c1[nH]c2ccccc2n1C1CCN(CCCC(c2ccc(F)cc2)c2ccc(F)cc2)CC1,AC50,[1],77.9 µM (active)
same,AC50,[2],60.9 µM (active)
same,AC50,[3],94.7 µM (active)
Clc1cccc(Cl)c1,outcome,[1],inactive
same,outcome,[2],inactive
same,outcome,[3],inactive
C1CCC(C2CCCCC2)CC1,outcome,[1],inactive
same,outcome,[2],inactive
same,outcome,[3],inactive
C1CN2CCN1CC2,outcome,[1],inactive
same,outcome,[2],inactive
O=C(NC(=O)c1c(F)cccc1F)Nc1ccc(Cl)cc1,outcome,[1],inactive
same,outcome,[2],inactive
same,outcome,[3],inactive
O=NN1CCOCC1,outcome,[1],inactive
same,outcome,[2],inactive
CCOC(=O)c1ccccc1S(=O)(=O)NC(=O)Nc1nc(Cl)cc(OC)n1,outcome,[1],inactive
same,outcome,[2],inactive
same,outcome,[3],inactive
Nc1ncn[nH]1,outcome,[1],inactive
same,outcome,[2],inactive
same,outcome,[3],inactive
Cc1cc(Cl)ccc1OCCCC(=O)O,outcome,[1],inactive
same,outcome,[2],inactive
same,outcome,[3],inactive
O=NN1CCCCCC1,outcome,[1],inactive
same,outcome,[2],inactive
CC(C)O.CC(C)O.OCCN(CCO)CCO.OCCN(CCO)CCO.[Ti],outcome,[1],inactive
same,outcome,[2],inactive
O=C(O)COc1ccc(Cl)cc1,outcome,[1],inactive
same,outcome,[2],inactive
same,outcome,[3],inactive
C[As+](C)(C)CC(=O)[O-],outcome,[1],inactive
same,outcome,[2],inactive
Nc1nc(N)nc(Cl)n1,outcome,[1],inactive
same,outcome,[2],inactive
COC(=O)c1cc(Oc2ccc(Cl)cc2Cl)ccc1[N+](=O)[O-],outcome,[1],inactive
same,outcome,[2],inactive
OC[C@@H](O)[C@H]1O[C@@H]2O[C@H](C(Cl)(Cl)Cl)O[C@@H]2[C@H]1O,outcome,[1],inactive
same,outcome,[2],inactive
same,outcome,[3],inactive
CC(C)[C@H](C(=O)OC(C#N)c1cccc(Oc2ccccc2)c1)c1ccc(OC(F)F)cc1 (some centres undefined),outcome,[1],inactive
same,outcome,[2],inactive
CC(C=O)Cc1ccc2c(c1)OCO2 (centres undefined),outcome,[1],inactive
same,outcome,[2],inactive
same,outcome,[3],inactive
Cc1cccc(C)c1NC(=O)CN1CCCC1=O,outcome,[1],inactive
same,outcome,[2],inactive
same,outcome,[3],inactive
CC(C)(C)c1ccc(CCOc2ncnc3ccccc23)cc1,outcome,[1],inactive
same,outcome,[2],inactive
CN(C1CCCCC1)C1CCCCC1,outcome,[1],inactive
same,outcome,[2],inactive
COCC(=O)N(c1c(C)cccc1C)[C@H](C)C(=O)OC,outcome,[1],inactive
same,outcome,[2],inactive
O=S1OC[C@@H]2[C@H](CO1)[C@]1(Cl)C(Cl)=C(Cl)[C@@]2(Cl)C1(Cl)Cl (some centres undefined),outcome,[1],inactive
same,outcome,[2],inactive
CCC[CH2][Sn]([Cl])([Cl])[CH2]CCC,outcome,[1],inactive
same,outcome,[2],inactive
same,outcome,[3],inactive
COc1nn(C(=O)NS(=O)(=O)c2ccccc2OC(F)(F)F)c(=O)n1C,outcome,[1],inactive
same,outcome,[2],inactive
N#CS,outcome,[1],inactive
same,outcome,[2],inactive
C[C@@H]1O[C@@H](O[C@H]2C[C@@H](O)[C@]3(CO)[C@H]4[C@H](O)C[C@]5(C)[C@@H](C6=CC(=O)OC6)CC[C@]5(O)[C@@H]4CC[C@]3(O)C2)[C@H](O)[C@H](O)[C@H]1O,outcome,[1],inactive
same,outcome,[2],inactive
C=CCN=C=S,outcome,[1],inactive
same,outcome,[2],inactive
CCOc1cc(C=O)ccc1O,outcome,[1],inactive
same,outcome,[2],inactive
same,outcome,[3],inactive
O=[N+]([O-])c1ccccc1O,outcome,[1],inactive
same,outcome,[2],inactive
same,outcome,[3],inactive
Clc1cnc(Oc2ccc(Oc3ncc(Cl)cc3Cl)cc2)c(Cl)c1,outcome,[1],inactive
same,outcome,[2],inactive
same,outcome,[3],inactive
C[C@H]1C(=O)O[C@@H]2CCN3CC=C(COC(=O)[C@](C)(O)[C@]1(C)O)[C@H]23,outcome,[1],inactive
same,outcome,[2],inactive
same,outcome,[3],inactive
CCOC(=O)CCN(SN(C)C(=O)Oc1cccc2c1OC(C)(C)C2)C(C)C,outcome,[1],inactive
same,outcome,[2],inactive
same,outcome,[3],inactive
Cc1cc(SCc2sc(-c3ccc(C(F)(F)F)c(F)c3)nc2C)ccc1OCC(=O)O,outcome,[1],inactive
same,outcome,[2],inactive
same,outcome,[3],inactive
Cc1cc(Cl)ccc1N,outcome,[1],inactive
same,outcome,[2],inactive
same,outcome,[3],inactive
O=CCCl,outcome,[1],inactive
same,outcome,[2],inactive
same,outcome,[3],inactive
OCCN(CCO)CCO,outcome,[1],inactive
same,outcome,[2],inactive
same,outcome,[3],inactive
COCCl,outcome,[1],inactive
same,outcome,[2],inactive
same,outcome,[3],inactive
CNC(=O)O/N=C/C(C)(C)S(C)(=O)=O,outcome,[1],inactive
same,outcome,[2],inactive
same,outcome,[3],inactive
O=C1C[C@@H]2OCC=C3CN4CC[C@]56c7ccccc7N1[C@H]5[C@H]2[C@H]3C[C@H]46,outcome,[1],inactive
same,outcome,[2],inactive
same,outcome,[3],inactive
O=C1C=CC(=O)c2ccccc21,AC50,[1],69.1 µM (active)
same,AC50,[2],60.4 µM (active)
same,AC50,[3],76.2 µM (active)
O=[N+]([O-])c1cccc2ccccc12,outcome,[1],inactive
same,outcome,[2],inactive
same,outcome,[3],inactive
CCOC(=O)OC1=C(c2cc(C)ccc2C)C(=O)NC12CCC(OC)CC2 (centres undefined),outcome,[1],inactive
same,outcome,[2],inactive
same,outcome,[3],inactive
CCOCn1c(-c2ccc(Cl)cc2)c(C#N)c(Br)c1C(F)(F)F,outcome,[1],inactive
same,outcome,[2],inactive
same,outcome,[3],inactive
C[CH2][Hg][S]c1ccccc1C(=O)O,AC50,[1],49.1 µM (active)
same,outcome,[2],inactive
same,AC50,[3],50 µM (active)
CC(C)=CC1C(C(=O)OCc2cccc(Oc3ccccc3)c2)C1(C)C (centres undefined),outcome,[1],inactive
same,outcome,[2],inactive
same,outcome,[3],inactive
CCOP(=S)(OCC)OP(=S)(OCC)OCC,outcome,[1],inactive
same,outcome,[2],inactive
same,outcome,[3],inactive
CCOP(=S)(OCC)O/N=C(\C#N)c1ccccc1,outcome,[1],inactive
same,outcome,[2],inactive
same,outcome,[3],inactive
CNC(=O)CSP(=O)(OC)OC,outcome,[1],inactive
same,outcome,[3],inactive
Cc1cc(C(C)(C)c2ccc(O)c(C)c2)ccc1O,outcome,[1],inactive
same,outcome,[2],inactive
same,outcome,[3],inactive
CC(C)N(C(=O)CCl)c1ccccc1,outcome,[1],inactive
same,outcome,[2],inactive
same,outcome,[3],inactive
O=C(O)COc1cc(Cl)c(Cl)cc1Cl,outcome,[1],inactive
same,outcome,[2],inactive
same,outcome,[3],inactive
CCCSP(=S)(OCC)Oc1ccc(Cl)cc1Cl (centres undefined),outcome,[1],inactive
same,outcome,[2],inactive
same,outcome,[3],inactive
O=[N+]([O-])c1ccc(Cl)c([N+](=O)[O-])c1,AC50,[1],67.7 µM (active) and 56.9 µM (active)
same,outcome,[2],inactive
same,outcome,[3],inactive
N#CCCC(Br)(C#N)CBr (centres undefined),outcome,[1],inactive
same,outcome,[2],inactive
same,outcome,[3],inactive
CC(O)(CS(=O)(=O)c1ccc(F)cc1)C(=O)Nc1ccc(C#N)c(C(F)(F)F)c1 (centres undefined),outcome,[1],inactive
same,outcome,[2],inactive
same,outcome,[3],inactive
Brc1c(Br)c(Br)c(Oc2c(Br)c(Br)c(Br)c(Br)c2Br)c(Br)c1Br,outcome,[1],inactive
same,outcome,[2],inactive
same,outcome,[3],inactive
COc1ccccc1N,outcome,[1],inactive
same,outcome,[2],inactive
same,outcome,[3],inactive
Nc1ccc(N)cc1,outcome,[1],inactive
same,outcome,[2],inactive
same,outcome,[3],inactive
O=S1(=O)OC(c2cc(Br)c(O)c(Br)c2)(c2cc(Br)c(O)c(Br)c2)c2ccccc21,outcome,[1],inactive
same,outcome,[2],inactive
same,outcome,[3],inactive
Brc1ccc(Br)cc1,outcome,[1],inactive
same,outcome,[2],inactive
same,outcome,[3],inactive
